Several values for one entry are separate records, joined by “and”; a condition that tells them apart may be missing. Equal values may be shown once. Screen size: about 2,100 compounds; about 180 (8.6%) showed an effect of 50% or more. The entries come from a sample that favours strong results as a whole.
These compounds were tested on MOLM1 and UCSD/AML1 (averaged) (assay: cell viability relative to DMSO control (POC); higher = less growth inhibition). Settings: 1 µM; 72 h.
Procedure: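 Primary viability screen in the 3q26 EVI1-high AML cell lines MOLM1 and UCSD/AML1 (1.5e3 cells/well, 384-well), compounds at 1 uM for 72 h. ATP CellTiter-Glo read-out given as percent of viable cells over DMSO control (POC), averaged over duplicates. DMSO was the negative control and 5 uM etoposide the positive control. This mapping covers the MicroSource Spectrum and Selleck anticancer libraries (drug names).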

SMILES | cell viability
O=c1c(O)c(-c2ccccc2)oc2cccc(O)c12 | 93.1%
CCC(CCC(C)C1CCC2C3CCC4CC(O)CCC4(C)C3CCC12C)C(C)C (stereo unspecified) | 89.6%
C=C1C(N)CC2CC1C2(C)C (stereo not drawn) [3-AMINO-beta-PINENE] | 96.3%
CC(C)[C@@H]1CC[C@@H](C)CC1=O | 102%
CC(=O)O[C@@]12CO[C@@H]1C[C@H](O)[C@@]1(C)C(=O)[C@H](O)C3=C(C)[C@@H](OC(=O)[C@H](O)[C@@H](NC(=O)OC(C)(C)C)c4ccccc4)C[C@@](O)([C@@H](OC(=O)c4ccccc4)[C@H]21)C3(C)C [Docetaxel (Taxotere)] | 14.7%
CC(=O)O[C@H]1C(=O)[C@@]2(C)[C@H]([C@H](OC(=O)c3ccccc3)[C@]3(O)C[C@H](OC(=O)[C@H](O)[C@@H](NC(=O)c4ccccc4)c4ccccc4)C(C)=C1C3(C)C)[C@]1(OC(C)=O)CO[C@@H]1C[C@@H]2O [Paclitaxel (Taxol)] | 12.3%
CC(=O)O[C@H]1C(=O)[C@@]2(C)[C@H]([C@H](OC(=O)c3ccccc3)[C@]3(O)C[C@H](OC(=O)[C@H](O)[C@@H](NC(=O)c4ccccc4)c4ccccc4)C(C)=C1C3(C)C)[C@]1(OC(C)=O)CO[C@@H]1C[C@@H]2O | 11.7%
COc1nc(C)cnc1NS(=O)(=O)c1cccnc1-c1ccc(-c2nnco2)cc1 [Zibotentan (ZD4054)] | 71.2%
Nc1nccc(Oc2ccc(NC(=O)c3c[nH]cc(-c4ccc(F)cc4)c3=O)cc2F)c1Cl | 83.2%
O=C1c2ccccc2C(=O)c2c(O)c(O)cc(O)c21 | 83.8%
O=c1c(O)c(-c2ccccc2)oc2cc(O)ccc12 | 107%
CC1(C)CC[C@]2(C(=O)O)CC[C@]3(C)C(=CC[C@@H]4[C@@]5(C)CC[C@H](O)[C@@](C)(CO)[C@@H]5CC[C@]43C)[C@@H]2C1 | 89.4%
COc1ccc(C(C)=O)c(OC)c1 | 91.5%
COC(=O)c1c(C)cc(OC(=O)c2c(C)cc(O)c(C=O)c2O)c(C)c1O | 100%
O=C(NCCCNc1nc(Nc2cccc(NC(=O)N3CCCC3)c2)ncc1I)c1cccs1 | 47.6%
C#CC1(O)CC[C@H]2[C@@H]3CCC4=CC(=O)CC[C@@H]4[C@H]3CC[C@@]21CC (mixture of isomers) | 69.3%
C[C@@H]1CC[C@H]2C(C)(C)[C@H]3C[C@@]12CC[C@@]3(C)O | 105%
COc1cc2ccc(=O)oc2c(OC)c1OC | 110%
CCCCCCCCCCCCCCC(C(=O)O)C(O)(CC(=O)OC)C(=O)O (stereo unspecified) | 87.8%
CN1CCN(c2ccc3nc(-c4c(N)c5c(F)cccc5[nH]c4=O)[nH]c3c2)CC1 [Dovitinib (TKI-258)] | 26.7%
COc1cc2c(cc1OC)-c1cc3ccc(OC)c(OC)c3c[n+]1CC2 | 95.7% and 88.9%

SMILES | cell viability
CC(=O)O[C@@H]1CC2C(C)(C)[C@H](O)CC[C@]2(C)C2CC[C@@]3(C)[C@H](c4ccoc4)OC(=O)C4OC43[C@@]21C (stereo partly drawn) [alpha-DIHYDROGEDUNOL] | 123%
COc1ccc(-c2coc3c(O)c(OC)ccc3c2=O)cc1 | 94.6%
CNC(=O)c1ccc(C)c(-n2c(C)cc(OCc3ccc(F)cc3F)c(Br)c2=O)c1 | 87.5%
CO[C@H]1C[C@@H]2CC[C@@H](C)[C@@](O)(O2)C(=O)C(=O)N2CCCC[C@H]2C(=O)O[C@H]([C@H](C)C[C@@H]2CC[C@@H](O)[C@H](OC)C2)CC(=O)[C@H](C)/C=C(\C)[C@@H](O)[C@@H](OC)C(=O)[C@H](C)C[C@H](C)/C=C/C=C/C=C/1C [Rapamycin (Sirolimus)] | 41.5%
CO[C@H]1C[C@@H]2CC[C@@H](C)[C@@](O)(O2)C(=O)C(=O)N2CCCC[C@H]2C(=O)O[C@H]([C@H](C)C[C@@H]2CC[C@@H](OC(=O)C(C)(CO)CO)[C@H](OC)C2)CC(=O)[C@H](C)/C=C(\C)[C@@H](O)[C@@H](OC)C(=O)[C@H](C)C[C@H](C)/C=C/C=C/C=C/1C | 11%
C=CC[C@@H]1/C=C(\C)C[C@H](C)C[C@H](OC)[C@H]2O[C@@](O)(C(=O)C(=O)N3CCCC[C@H]3C(=O)O[C@H](/C(C)=C/[C@@H]3CC[C@@H](O)[C@H](OC)C3)[C@H](C)[C@@H](O)CC1=O)[C@H](C)C[C@@H]2OC | 85.3%
CO[C@H]1C[C@@H]2CC[C@@H](C)[C@@](O)(O2)C(=O)C(=O)N2CCCC[C@H]2C(=O)O[C@H]([C@H](C)C[C@@H]2CC[C@@H](OCCO)[C@H](OC)C2)CC(=O)[C@H](C)/C=C(\C)[C@@H](O)[C@@H](OC)C(=O)[C@H](C)C[C@H](C)/C=C/C=C/C=C/1C [Everolimus (RAD001)] | 50.2%
CO[C@H]1C[C@@H]2CC[C@@H](C)[C@@](O)(O2)C(=O)C(=O)N2CCCC[C@H]2C(=O)O[C@H]([C@H](C)C[C@@H]2CC[C@@H](O)[C@H](OC)C2)CC(=O)[C@H](C)/C=C(\C)[C@@H](O)[C@@H](OC)C(=O)[C@H](C)C[C@H](C)/C=C/C=C/C=C/1C | 44%
O=c1cc(-c2cccc3c2Sc2ccccc2S3)oc(N2CCOCC2)c1 | 69.4%
O=C(O)CCCCCCCCCCCC[C@@H]1C=CCC1 | 93.9%
CS(=O)(=O)CCCCN=C=S | 84.4%
COc1ccc(-c2oc3cc(OC)c(OC)c(OC)c3c(=O)c2OC)cc1OC | 101%
CC(=O)OCC(=O)[C@@]1(O)CCC2C3CCC4=CC(=O)C=C[C@]4(C)[C@@]3(F)[C@@H](O)C[C@@]21C (stereo partly specified) | 78.1%
Cc1nc(N)sc1-c1ccnc(Nc2ccc(N3CCOCC3)cc2)n1 | 46.7%
N#CCNC(=O)c1ccc(-c2ccnc(Nc3ccc(N4CCOCC4)cc3)n2)cc1 [Momelotinib (CYT387)] | 51.4%
O=C(O)c1ccccc1 | 98.9%
CC(CCC(=O)O)[C@H]1CCC2C3C[C@H](O)[C@@H]4C[C@H](O)CC[C@]4(C)C3CC[C@@]21C (stereo partly drawn) [alpha-HYDROXYDEOXYCHOLIC ACID] | 107%
CC(C)(C)c1cnc(CSc2cnc(NC(=O)C3CCNCC3)s2)o1 | 2.81%
Cc1cc(/C=C/c2ccc3cc(N(C)C)ccc3[n+]2C)c(C)n1-c1ccccc1 | 29.3%
C[C@@H]1CC[C@@]23CCC4(C)[C@@](C=CC5[C@@]6(C)CC[C@H](O)C(C)(C)C6CC[C@]54C)(OC2=O)C3[C@H]1C (stereo partly specified) | 90.8%
